The nature of experiment [1]: compound effects on lung adenocarcinoma cell viability – A549, calcein-AM fluorescence, 48 h, basal, profiling panel (AID 1162). The note with it: higher = more signal.
A short description of experiment [2]: compound effects on differentiated 3T3-L1 adipocyte viability – cell-based, 3T3-L1 adipocytes, calcein-AM fluorescence, 48 h, basal, profiling panel (AID 1163). Particulars: 3T3-L1 adipocytes viability, higher = more signal.
Experiment [3] can be described thus: compound effects on hepatocellular carcinoma cell viability – HepG2, calcein-AM fluorescence, 48 h, basal, profiling panel (AID 1164). The note with it: higher = more signal.
The nature of experiment [4]: compound effects on multiple myeloma cell viability – MM1S, calcein-AM fluorescence, 48 h, basal, profiling panel (AID 1165).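 Note: viability of MM1S multiple myeloma cells under basal unstimulated conditions.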 Particulars: higher = more signal.
A short description of experiment [5]: calcein-AM signal in unstimulated myeloma cells – cell-based, calcein-AM fluorescence, 48 h, PK04 Diversity Set, profiling panel (AID 1166).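 Note: cells grown under basal conditions without added stimulus.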 The note with it: RPMI8226 myeloma viability, higher = more signal.
Experiment [6] in a line: JC-1 mitochondrial signal, unstimulated HepG2 cells – cell-based, JC-1 fluorescence, 24 h, 100 nL compound, profiling panel (AID 1167). The note with it: HepG2 mitochondrial potential, higher = more signal.
A short description of experiment [7]: JC-1 mitochondrial signal, unstimulated adipocytes – cell-based, JC-1 fluorescence, 3T3-L1 adipocytes, 24 h, 100 nL compound, profiling panel (AID 1168). The note with it: JC-1 mitochondrial fluorescence, higher = more signal, called active from +8 up or from −8 down.
A short description of experiment [8]: JC-1 mitochondrial signal, unstimulated myeloma cells – cell-based, JC-1 fluorescence, RPMI8226, 24 h, 100 nL compound, profiling panel (AID 1169). The note with it: JC-1 mitochondrial potential fluorescence, higher = more signal.
Experiment [9] in a line: JC-1 mitochondrial signal, unstimulated MM1S myeloma – cell-based, JC-1 fluorescence, 24 h, 100 nL compound, profiling panel (AID 1170). Particulars: MM1S mitochondrial potential, higher = more signal.
A short description of experiment [10]: resazurin metabolic signal in A549 cells – cell-based, resazurin fluorescence, 24 h, PK04 Diversity Set, profiling panel (AID 1171). The note with it: A549 viability, higher = more signal, called active from +8 up or from −8 down.

The source made the active and inactive calls.
Note: test concentration not given here.

For `C=C(C(=O)CC[C@H](OC(=O)c1ccccc1-c1ccccc1C(=O)O)c1ccc(OCCO)cc1)C(C)C`, the z-score was -0.535 in [1]; 0.484 in [2]; -0.659 in experiment [3]; -1.43 in [4]; -1.48 in experiment [5]; 0.17 in experiment [6]. Also, the z-score is 0.447 (inactive) in [7], 0.0683 in experiment [8], -0.0663 in [9] and 0.393 (inactive) in experiment [10].
On to `COCCOC(=O)N1C(=O)[C@@]2(c3cc(C#CCC(C(=O)OC)C(=O)OC)ccc31)[C@H](C(=O)N1CCc3cc(OC)c(OC)cc3C1)[C@H]1C(=O)O[C@H](c3ccccc3)[C@H](c3ccccc3)N1[C@@H]2c1ccccc1OCCO`, for which the z-score in experiment [1] was 0.184; in [2], 0.964; in experiment [3], -0.717; in experiment [4], -2.22; in experiment [5] it was -0.619; in experiment [6] it was 0.543. Further, the z-score was 1.14 (inactive) in experiment [7], -0.946 in [8], -1.05 in experiment [9] and 0.853 (inactive) in experiment [10].
As to `COc1ccc(CCNC(=O)[C@@H]2c3ccccc3C(=O)N(C(C)C)[C@H]2c2ccc(CO)cc2)cc1`, the z-score in [1] is 2.2; in experiment [2] it was 1.29; in [3], 0.188; in experiment [4] it was -0.397; in [5], 1.1; in experiment [6], 0.733. The z-score is -0.232 (inactive) in [7], -0.482 in [8], 0.978 in [9] and 1.12 (inactive) in experiment [10].
Regarding `C=C(C(=O)CC[C@@H](OC(=O)c1ccccc1-c1ccccc1C(=O)O)c1cccc(OCCO)c1)C(C)C`, the z-score was 0.811 in [1]; 0.647 in experiment [2]; -0.474 in experiment [3]; -0.305 in experiment [4]; -0.637 in [5]; -1.12 in experiment [6]. Further, the z-score in experiment [7] was 1.01 (inactive); in experiment [8], -0.143; in [9] it was 0.0602; in experiment [10], 1.33 (inactive).
As to `CCCCC(=C=CC[C@H](O)c1ccccc1OCCO)CCO`, the z-score is -0.341 in experiment [1]; -0.358 in [2]; 0.285 in [3]; -0.0455 in experiment [4]; -0.857 in [5]; -0.95 in experiment [6]. Further, the z-score in experiment [7] is 0.101 (inactive); in experiment [8], -0.193; in experiment [9], -0.434; in experiment [10] it was 0.356 (inactive).
As to `CC(C)(C)OC(=O)CC[C@]1(C(=O)N2CCOCC2)COC(c2ccc(OCCCO)cc2)=N1`, the z-score is 0.204 in experiment [1]; -0.492 in experiment [2]; 1.26 in experiment [3]; 0.571 in experiment [4]; -0.785 in [5]; 2.31 in experiment [6]. Also, the z-score in experiment [7] was -0.305 (inactive); in experiment [8], -0.44; in [9], -0.143; in experiment [10], 0.216 (inactive).
As for `O=C(NC1CC1)[C@@H]1c2ccccc2C(=O)N(C2CCCCC2)[C@H]1c1ccc(CO)cc1`, the z-score in experiment [1] was 1.35; in experiment [2], -0.27; in [3], 1.12; in [4], -0.856; in experiment [5], -0.591; in experiment [6] it was 1.38. Besides, the z-score in [7] is -0.724 (inactive); in experiment [8], 0.512; in experiment [9], -0.256; in experiment [10] it was 0.0989 (inactive).
For `COC(=O)C(CC#Cc1ccc2c(c1)[C@]1(C(=O)N2)[C@H](c2ccc(OCCO)cc2)N2[C@H](c3ccccc3)[C@H](c3ccccc3)OC(=O)[C@H]2[C@@H]1C(N)=O)C(=O)OC`, the z-score in experiment [1] is -0.729; in [2], 0.251; in [3] it was -0.188; in experiment [4] it was -2.2; in experiment [5], -1.68; in experiment [6], -0.68. Besides, the z-score in [7] is 0.81 (inactive); in [8], -1.12; in experiment [9] it was -0.927; in [10], -0.0032 (inactive).
For `CC(=O)NCCCC[C@@H]1NC(=O)[C@H]2C[C@@H](C(=O)NCCCCCN)[C@@H](c3ccc(O)cc3)N2C1=O`, the z-score in experiment [1] is -0.754; in experiment [2], 0.311; in experiment [3], -0.926; in experiment [4], -0.0917; in [5], -0.556; in experiment [6], -0.659. For the same molecule, the z-score was -0.34 (inactive) in [7], 0.135 in experiment [8], 0.353 in experiment [9] and -0.0632 (inactive) in [10].
As for `CCCCCCCCCCC(O)C1C=CC2C(=O)N(C)C(=O)C2N1Nc1ccccc1` (stereo not given), the z-score in [1] is -2.46; in experiment [2], -1.27; in experiment [3], -1.38; in experiment [4] it was -3.85; in experiment [5], -4.07; in experiment [6], -1.18. In addition, the z-score is -0.92 (inactive) in experiment [7], -0.744 in experiment [8], 0.0317 in [9] and -0.545 (inactive) in [10].
As to `COc1ccc(C(=O)Nc2cccc(CN3C(=O)[C@]4(O[C@H](CC(=O)N(CCO)Cc5ccccc5)[C@@H]([Si](C)(C)c5ccc(OC)cc5)[C@@H]4C)c4ccccc43)c2)cc1`, the z-score in experiment [1] was -0.983; in experiment [2], 0.385; in experiment [3] it was -0.801; in [4], -0.829; in experiment [5], -3.92; in experiment [6] it was 0.52. The z-score in [7] was 1.3 (inactive); in [8], -0.877; in [9], -1.51; in [10] it was -1.51 (inactive).
On to `COc1ccc([Si](C)(C)[C@H]2[C@H](CC(=O)N(CCO)Cc3ccccc3)O[C@@]3(C(=O)N(Cc4ccc(N5C(=O)c6cccc7cccc5c67)cc4)c4ccccc43)[C@@H]2C)cc1`, for which the z-score in [1] was -1.12; in [2], 1.59; in [3], -0.899; in experiment [4], -0.998; in [5], -3.8; in experiment [6], 0.488. The z-score in experiment [7] is -0.381 (inactive); in [8], -1.05; in experiment [9] it was -0.091; in experiment [10], -2.22 (inactive).
With `O=C1O[C@@H](c2ccccc2)[C@@H](c2ccccc2)N2[C@@H](c3ccccc3OCCO)[C@]3(C(=O)Nc4ccc(C#CC5(O)CCCCCC5)cc43)[C@@H](C(=O)N3CCCCCCC3)[C@H]12`, the z-score is -1.66 in [1]; 1.48 in [2]; -0.0161 in [3]; -0.651 in experiment [4]; -2.59 in experiment [5]; -1.4 in experiment [6]. Moreover, the z-score in [7] was 0.644 (inactive); in experiment [8], -0.96; in experiment [9], -1.33; in [10] it was -0.64 (inactive).
As to `O=C(NCCN1CCOCC1)[C@@H]1c2ccccc2C(=O)N(CC23CC4CC(CC(C4)C2)C3)[C@H]1c1ccc(CO)cc1`, the z-score in [1] was -0.0791; in experiment [2], 1.43; in experiment [3] it was 0.45; in experiment [4], -0.846; in [5], -0.327; in [6], 2.95. In addition, the z-score in experiment [7] is -0.634 (inactive); in [8], 0.434; in experiment [9] it was -0.388; in [10] it was 1.8 (inactive).
Consider `COc1ccc(C#Cc2ccc3c(c2)[C@]2(C(=O)N3)[C@H](c3ccccc3OCCO)N3[C@H](c4ccccc4)[C@H](c4ccccc4)OC(=O)[C@H]3[C@@H]2C(=O)NC[C@H](O)c2ccccc2)cc1`, for which the z-score is -1.22 in experiment [1]; 0.449 in experiment [2]; -1.88 in [3]; -2.85 in experiment [4]; -4.12 in [5]; -1.21 in experiment [6]. The z-score is 3.95 (inactive) in experiment [7], -0.957 in experiment [8], -1.66 in [9] and -1.01 (inactive) in [10].

The values above are taken from PubChem BioAssay.
